# Assay results as given in ChEMBL document CHEMBL1961873, “Compounds: GSK PKIS; Assays: Nanosyn kinase panel” (2012).
# Columns and labels:
# [1] = target: Sphingosine kinase 1 (Homo sapiens) (UniProt Q9NYA1); details: at 1 µM;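 further: mean SPHK1 inhibition value reported from the GSK PKIS kinase panel screen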
# [2] = target: T1, Sphingosine kinase 2 (Homo sapiens) (UniProt Q9NRA0); details: at 0.1 µM
# T1 sequence (whole entry): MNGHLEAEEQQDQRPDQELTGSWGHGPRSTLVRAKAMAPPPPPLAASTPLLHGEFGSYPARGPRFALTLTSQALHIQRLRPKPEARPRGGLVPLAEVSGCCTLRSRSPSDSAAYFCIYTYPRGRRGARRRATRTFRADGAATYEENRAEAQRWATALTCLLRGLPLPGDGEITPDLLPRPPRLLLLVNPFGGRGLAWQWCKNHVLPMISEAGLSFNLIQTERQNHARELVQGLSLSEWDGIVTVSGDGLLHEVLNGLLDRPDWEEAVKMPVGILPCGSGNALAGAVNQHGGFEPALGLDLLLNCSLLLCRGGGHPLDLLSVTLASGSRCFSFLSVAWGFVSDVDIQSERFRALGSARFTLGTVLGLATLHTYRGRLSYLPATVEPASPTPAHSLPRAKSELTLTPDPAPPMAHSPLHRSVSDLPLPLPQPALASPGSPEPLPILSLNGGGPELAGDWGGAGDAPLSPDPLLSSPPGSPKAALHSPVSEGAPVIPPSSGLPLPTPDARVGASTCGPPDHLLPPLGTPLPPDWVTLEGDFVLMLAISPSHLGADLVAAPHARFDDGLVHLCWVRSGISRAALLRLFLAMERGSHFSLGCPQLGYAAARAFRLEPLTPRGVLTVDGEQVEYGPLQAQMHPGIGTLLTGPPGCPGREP
# [3] = target: T1, Sphingosine kinase 2 (Homo sapiens); details: at 1 µM
# [4] = target: Casein kinase II subunit alpha (Homo sapiens) (UniProt P68400); details: at 0.1 µM
# [5] = target: Casein kinase II subunit alpha (Homo sapiens) (UniProt P68400); details: at 1 µM
# [6] = target: T2, Inhibitor of nuclear factor kappa-B kinase subunit alpha (Homo sapiens) (UniProt O15111); details: at 0.1 µM
# T2 sequence (whole entry): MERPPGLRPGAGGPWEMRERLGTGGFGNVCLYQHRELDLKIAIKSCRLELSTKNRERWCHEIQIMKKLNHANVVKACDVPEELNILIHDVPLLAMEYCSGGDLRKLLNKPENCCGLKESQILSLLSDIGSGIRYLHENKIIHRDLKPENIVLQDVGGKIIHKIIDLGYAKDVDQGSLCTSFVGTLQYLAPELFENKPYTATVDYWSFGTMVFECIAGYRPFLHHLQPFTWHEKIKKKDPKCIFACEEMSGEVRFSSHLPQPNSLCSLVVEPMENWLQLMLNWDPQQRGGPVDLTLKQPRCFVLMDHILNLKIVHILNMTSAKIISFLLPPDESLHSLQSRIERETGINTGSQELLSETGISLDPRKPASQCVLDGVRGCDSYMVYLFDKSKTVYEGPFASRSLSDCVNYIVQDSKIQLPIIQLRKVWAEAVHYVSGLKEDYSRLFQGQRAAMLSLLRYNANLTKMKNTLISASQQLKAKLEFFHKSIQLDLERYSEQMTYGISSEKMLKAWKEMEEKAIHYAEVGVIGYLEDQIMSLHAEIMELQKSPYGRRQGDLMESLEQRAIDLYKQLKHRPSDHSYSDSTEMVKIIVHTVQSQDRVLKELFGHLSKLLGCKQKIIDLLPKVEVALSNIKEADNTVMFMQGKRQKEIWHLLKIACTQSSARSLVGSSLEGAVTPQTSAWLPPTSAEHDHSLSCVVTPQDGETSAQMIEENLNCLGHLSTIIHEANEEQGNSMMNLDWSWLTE
# [7] = target: T2, Inhibitor of nuclear factor kappa-B kinase subunit alpha (Homo sapiens); details: at 1 µM
# [8] = target: T3, Inhibitor of nuclear factor kappa-B kinase subunit beta (Homo sapiens) (UniProt O14920); details: at 0.1 µM
# T3 sequence (whole entry): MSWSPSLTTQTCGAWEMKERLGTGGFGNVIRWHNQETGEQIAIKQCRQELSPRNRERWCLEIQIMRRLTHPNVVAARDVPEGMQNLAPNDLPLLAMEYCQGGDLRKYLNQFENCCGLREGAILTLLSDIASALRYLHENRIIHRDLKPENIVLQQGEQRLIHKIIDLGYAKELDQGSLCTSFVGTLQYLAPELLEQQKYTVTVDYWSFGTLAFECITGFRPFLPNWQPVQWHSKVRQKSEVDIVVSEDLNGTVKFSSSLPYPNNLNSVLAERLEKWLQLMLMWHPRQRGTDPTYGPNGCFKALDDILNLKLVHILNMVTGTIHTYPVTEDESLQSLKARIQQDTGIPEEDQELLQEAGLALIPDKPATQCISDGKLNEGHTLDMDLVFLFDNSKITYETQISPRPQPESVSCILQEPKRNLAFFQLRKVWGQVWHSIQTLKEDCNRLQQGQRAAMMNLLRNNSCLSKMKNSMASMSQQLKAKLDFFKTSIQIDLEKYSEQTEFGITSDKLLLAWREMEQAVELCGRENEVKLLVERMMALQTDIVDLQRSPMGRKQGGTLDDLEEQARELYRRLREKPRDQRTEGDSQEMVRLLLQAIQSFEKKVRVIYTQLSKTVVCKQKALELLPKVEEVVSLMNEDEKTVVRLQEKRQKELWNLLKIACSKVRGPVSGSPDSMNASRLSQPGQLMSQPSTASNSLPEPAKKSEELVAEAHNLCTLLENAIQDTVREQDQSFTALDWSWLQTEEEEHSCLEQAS
# [9] = target: T3, Inhibitor of nuclear factor kappa-B kinase subunit beta (Homo sapiens); details: at 1 µM
# [10] = target: T4, Inhibitor of nuclear factor kappa-B kinase subunit epsilon (Homo sapiens) (UniProt Q14164); details: at 0.1 µM
# T4 sequence (whole entry): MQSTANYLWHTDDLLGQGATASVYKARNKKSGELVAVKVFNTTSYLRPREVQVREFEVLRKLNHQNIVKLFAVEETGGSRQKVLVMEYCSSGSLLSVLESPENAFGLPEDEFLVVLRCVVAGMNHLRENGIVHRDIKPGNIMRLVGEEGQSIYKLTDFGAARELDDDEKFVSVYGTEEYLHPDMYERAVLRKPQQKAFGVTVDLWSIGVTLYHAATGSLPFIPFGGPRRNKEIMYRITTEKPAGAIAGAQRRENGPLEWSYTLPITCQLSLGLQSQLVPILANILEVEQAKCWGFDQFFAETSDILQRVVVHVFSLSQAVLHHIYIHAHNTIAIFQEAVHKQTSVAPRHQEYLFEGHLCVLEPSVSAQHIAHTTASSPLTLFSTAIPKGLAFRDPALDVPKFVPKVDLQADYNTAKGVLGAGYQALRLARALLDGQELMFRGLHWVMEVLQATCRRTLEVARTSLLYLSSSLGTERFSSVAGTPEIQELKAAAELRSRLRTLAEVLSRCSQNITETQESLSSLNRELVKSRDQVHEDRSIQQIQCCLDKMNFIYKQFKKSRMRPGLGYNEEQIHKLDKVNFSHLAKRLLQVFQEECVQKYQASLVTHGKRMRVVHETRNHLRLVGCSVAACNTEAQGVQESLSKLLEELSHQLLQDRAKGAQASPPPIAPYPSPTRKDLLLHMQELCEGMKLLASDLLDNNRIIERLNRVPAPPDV
# [11] = target: T4, Inhibitor of nuclear factor kappa-B kinase subunit epsilon (Homo sapiens); details: at 1 µM
# [12] = target: T5, Serine/threonine-protein kinase Nek1 (Homo sapiens) (UniProt Q96PY6); details: at 0.1 µM
# T5 sequence (whole entry): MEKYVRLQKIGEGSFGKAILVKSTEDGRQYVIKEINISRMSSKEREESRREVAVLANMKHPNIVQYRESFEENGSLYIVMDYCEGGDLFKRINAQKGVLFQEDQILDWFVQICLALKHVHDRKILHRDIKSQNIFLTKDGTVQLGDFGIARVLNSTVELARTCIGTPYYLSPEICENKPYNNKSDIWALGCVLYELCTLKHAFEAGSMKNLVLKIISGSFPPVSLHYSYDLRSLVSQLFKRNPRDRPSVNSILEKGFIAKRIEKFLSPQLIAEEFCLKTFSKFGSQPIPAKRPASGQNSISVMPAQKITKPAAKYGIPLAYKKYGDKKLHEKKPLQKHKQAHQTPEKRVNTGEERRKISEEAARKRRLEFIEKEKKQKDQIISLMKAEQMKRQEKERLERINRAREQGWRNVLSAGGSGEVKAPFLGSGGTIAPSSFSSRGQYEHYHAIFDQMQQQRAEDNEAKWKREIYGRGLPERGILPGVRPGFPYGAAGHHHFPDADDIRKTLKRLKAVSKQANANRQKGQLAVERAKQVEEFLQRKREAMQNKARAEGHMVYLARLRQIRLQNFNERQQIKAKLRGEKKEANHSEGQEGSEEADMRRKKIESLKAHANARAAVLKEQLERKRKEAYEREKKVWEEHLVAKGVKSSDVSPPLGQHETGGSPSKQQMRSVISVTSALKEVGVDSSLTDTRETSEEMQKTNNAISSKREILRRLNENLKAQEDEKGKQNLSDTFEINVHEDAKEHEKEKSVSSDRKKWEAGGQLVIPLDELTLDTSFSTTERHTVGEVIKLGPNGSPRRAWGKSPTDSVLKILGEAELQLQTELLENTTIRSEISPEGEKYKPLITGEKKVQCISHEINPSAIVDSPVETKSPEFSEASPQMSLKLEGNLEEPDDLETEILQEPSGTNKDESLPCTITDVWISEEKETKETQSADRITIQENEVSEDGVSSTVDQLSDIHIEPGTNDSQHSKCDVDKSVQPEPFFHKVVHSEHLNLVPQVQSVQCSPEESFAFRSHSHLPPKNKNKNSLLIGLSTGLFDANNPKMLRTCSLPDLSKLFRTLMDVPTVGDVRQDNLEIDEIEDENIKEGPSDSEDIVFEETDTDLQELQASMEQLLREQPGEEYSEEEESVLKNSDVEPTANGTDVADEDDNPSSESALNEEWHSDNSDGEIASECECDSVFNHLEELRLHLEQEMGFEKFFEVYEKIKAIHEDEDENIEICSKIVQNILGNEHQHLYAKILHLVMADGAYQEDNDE
# [13] = target: T5, Serine/threonine-protein kinase Nek1 (Homo sapiens); details: at 1 µM
# [14] = target: T6, Serine/threonine-protein kinase Nek2 (Homo sapiens) (UniProt P51955); details: at 0.1 µM
# T6 sequence (whole entry): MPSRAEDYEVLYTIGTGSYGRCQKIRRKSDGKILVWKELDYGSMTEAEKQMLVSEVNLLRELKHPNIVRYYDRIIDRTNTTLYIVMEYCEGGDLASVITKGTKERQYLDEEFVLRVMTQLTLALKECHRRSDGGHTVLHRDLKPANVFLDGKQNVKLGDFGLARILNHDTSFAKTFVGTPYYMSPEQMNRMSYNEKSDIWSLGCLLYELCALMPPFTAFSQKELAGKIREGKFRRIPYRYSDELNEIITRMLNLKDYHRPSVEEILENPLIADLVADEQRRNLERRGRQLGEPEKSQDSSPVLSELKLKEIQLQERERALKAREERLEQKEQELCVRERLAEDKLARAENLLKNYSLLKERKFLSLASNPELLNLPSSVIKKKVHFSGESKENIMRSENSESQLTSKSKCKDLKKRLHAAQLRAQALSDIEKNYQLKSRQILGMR
# [15] = target: T6, Serine/threonine-protein kinase Nek2 (Homo sapiens); details: at 1 µM
# [16] = target: Serine/threonine-protein kinase Nek6 (Homo sapiens) (UniProt Q9HC98); details: at 0.1 µM
# [17] = target: Serine/threonine-protein kinase Nek6 (Homo sapiens) (UniProt Q9HC98); details: at 1 µM
# [18] = target: Serine/threonine-protein kinase Nek7 (Homo sapiens) (UniProt Q8TDX7); details: at 0.1 µM
# [19] = target: Serine/threonine-protein kinase Nek7 (Homo sapiens) (UniProt Q8TDX7); details: at 1 µM
# [20] = target: T7, Serine/threonine-protein kinase Nek9 (Homo sapiens) (UniProt Q8TD19); details: at 0.1 µM;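 further: reported value is the mean percent inhibition of NEK9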
# T7 sequence (whole entry): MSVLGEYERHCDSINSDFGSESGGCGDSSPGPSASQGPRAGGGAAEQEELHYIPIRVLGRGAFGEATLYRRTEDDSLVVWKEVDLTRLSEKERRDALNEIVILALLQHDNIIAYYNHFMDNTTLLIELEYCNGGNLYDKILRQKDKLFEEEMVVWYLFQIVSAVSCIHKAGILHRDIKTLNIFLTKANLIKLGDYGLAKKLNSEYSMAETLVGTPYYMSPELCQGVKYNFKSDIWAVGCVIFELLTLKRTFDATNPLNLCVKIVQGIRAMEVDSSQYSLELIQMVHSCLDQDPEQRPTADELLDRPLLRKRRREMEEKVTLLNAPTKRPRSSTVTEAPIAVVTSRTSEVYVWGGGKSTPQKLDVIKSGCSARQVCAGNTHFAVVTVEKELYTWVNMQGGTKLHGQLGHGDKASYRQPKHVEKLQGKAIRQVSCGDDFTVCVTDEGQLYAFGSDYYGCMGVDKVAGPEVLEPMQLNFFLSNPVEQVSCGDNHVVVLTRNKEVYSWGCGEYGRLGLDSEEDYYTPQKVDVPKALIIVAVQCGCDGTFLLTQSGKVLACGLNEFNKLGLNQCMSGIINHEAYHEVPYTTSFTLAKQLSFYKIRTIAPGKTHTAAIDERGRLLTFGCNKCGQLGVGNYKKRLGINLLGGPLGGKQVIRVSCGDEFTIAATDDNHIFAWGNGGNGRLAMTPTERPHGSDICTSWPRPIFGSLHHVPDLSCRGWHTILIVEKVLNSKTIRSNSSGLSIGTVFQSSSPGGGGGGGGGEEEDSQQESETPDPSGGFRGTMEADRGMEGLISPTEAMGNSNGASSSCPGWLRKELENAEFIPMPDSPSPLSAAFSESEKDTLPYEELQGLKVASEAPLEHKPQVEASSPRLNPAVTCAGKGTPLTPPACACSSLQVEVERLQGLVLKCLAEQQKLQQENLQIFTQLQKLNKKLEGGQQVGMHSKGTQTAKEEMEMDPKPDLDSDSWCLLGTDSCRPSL
# Chain of Casein kinase II subunit alpha (Homo sapiens) (P68400 whole entry, looked up): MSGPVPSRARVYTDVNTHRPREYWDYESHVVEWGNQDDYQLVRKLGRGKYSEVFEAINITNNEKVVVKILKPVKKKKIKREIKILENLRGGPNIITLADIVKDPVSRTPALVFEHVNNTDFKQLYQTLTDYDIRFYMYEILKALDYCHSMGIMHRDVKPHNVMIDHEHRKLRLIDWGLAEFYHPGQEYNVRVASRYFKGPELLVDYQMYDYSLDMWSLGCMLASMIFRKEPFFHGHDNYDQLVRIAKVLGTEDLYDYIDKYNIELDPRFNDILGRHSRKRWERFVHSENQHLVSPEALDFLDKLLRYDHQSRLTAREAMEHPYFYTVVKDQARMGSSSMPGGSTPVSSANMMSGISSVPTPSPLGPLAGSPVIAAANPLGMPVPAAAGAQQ
# Chain of Serine/threonine-protein kinase Nek7 (Homo sapiens) (Q8TDX7 whole entry, looked up): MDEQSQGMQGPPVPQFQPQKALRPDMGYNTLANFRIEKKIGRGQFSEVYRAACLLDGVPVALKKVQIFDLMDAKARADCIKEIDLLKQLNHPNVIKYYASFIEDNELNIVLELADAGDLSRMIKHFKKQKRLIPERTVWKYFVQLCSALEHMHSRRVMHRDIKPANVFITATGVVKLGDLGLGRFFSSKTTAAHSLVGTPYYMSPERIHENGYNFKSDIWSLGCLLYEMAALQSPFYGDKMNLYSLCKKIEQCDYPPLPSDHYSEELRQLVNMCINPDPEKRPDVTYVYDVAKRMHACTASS
# Chain of Serine/threonine-protein kinase Nek6 (Homo sapiens) (Q9HC98 whole entry): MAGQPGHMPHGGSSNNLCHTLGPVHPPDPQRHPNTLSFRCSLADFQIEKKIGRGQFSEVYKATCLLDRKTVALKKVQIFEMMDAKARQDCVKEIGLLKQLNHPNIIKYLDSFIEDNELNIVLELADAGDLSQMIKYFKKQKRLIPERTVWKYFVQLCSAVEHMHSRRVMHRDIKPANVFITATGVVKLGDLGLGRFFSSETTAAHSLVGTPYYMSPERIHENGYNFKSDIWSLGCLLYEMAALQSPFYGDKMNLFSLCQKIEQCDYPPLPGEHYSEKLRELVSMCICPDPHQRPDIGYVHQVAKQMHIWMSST
# Chain of Sphingosine kinase 1 (Homo sapiens) (Q9NYA1 whole entry): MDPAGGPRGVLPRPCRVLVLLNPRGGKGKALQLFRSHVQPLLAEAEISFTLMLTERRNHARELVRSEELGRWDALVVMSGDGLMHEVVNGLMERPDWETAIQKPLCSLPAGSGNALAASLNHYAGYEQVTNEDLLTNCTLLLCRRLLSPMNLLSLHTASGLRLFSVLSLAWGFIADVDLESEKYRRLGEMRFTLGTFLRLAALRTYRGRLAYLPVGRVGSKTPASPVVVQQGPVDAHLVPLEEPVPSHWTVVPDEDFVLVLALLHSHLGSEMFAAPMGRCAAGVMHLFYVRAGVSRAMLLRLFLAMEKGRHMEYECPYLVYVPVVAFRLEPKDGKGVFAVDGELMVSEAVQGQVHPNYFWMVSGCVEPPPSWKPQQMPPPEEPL
compound,measurement,setting,value
Cc1cccc(-c2n[nH]cc2-c2ccc3ncccc3n2)n1,inhibition,[1],-1.51%
same,inhibition,[2],0.61%
same,inhibition,[3],0.2%
same,inhibition,[4],1.46%
same,inhibition,[5],4.82%
same,inhibition,[6],2.07%
same,inhibition,[7],5.93%
same,inhibition,[8],0.87%
same,inhibition,[9],0.63%
same,inhibition,[10],0.62%
same,inhibition,[11],2.37%
same,inhibition,[12],2.07%
same,inhibition,[13],2.35%
same,inhibition,[14],1.59%
same,inhibition,[15],1.08%
same,inhibition,[16],1.75%
same,inhibition,[17],3.64%
same,inhibition,[18],2.98%
same,inhibition,[19],1.74%
same,inhibition,[20],1.6%
